About 83,000 compounds went through this panel and 20% of them were active in at least one assay; those are over-represented in the sample as a whole.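 Treatment: one concentration, 48 hours, 96-well format. Scoring: percent growth, with anything below 10 considered active.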 Activity calls are given as the source filed them.
What was measured:
Test in all cases: NCI-60 one-dose screen, 48 h (100 = growth as untreated, 0 = no growth, -100 = all killed)
Conditions in all cases: 10 µM unless noted
SK-MEL-2 melanoma = tested on: SK-MEL-2 melanoma
EKVX NSCLC = tested on: EKVX NSCLC
SN12C renal = tested on: SN12C renal
UO-31 renal = tested on: UO-31 renal
ACHN renal = tested on: ACHN renal
CAKI-1 renal = tested on: CAKI-1 renal
A498 renal = tested on: A498 renal
CCRF-CEM leukemia = tested on: CCRF-CEM leukemia
MOLT-4 leukemia = tested on: MOLT-4 leukemia
TK-10 renal = tested on: TK-10 renal

Measured: growth

COc1cc(/C=N\NC(=O)CN2CCN(c3cc4c(cc3F)c(=O)c(C(=O)N/N=C/c3ccc(O)c(OC)c3)cn4C3CC3)CC2)ccc1O
active: MOLT-4 leukemia 5.76%
inactive: SK-MEL-2 melanoma 68% | EKVX NSCLC 84.3% | SN12C renal 53.4% | UO-31 renal 76.7% | ACHN renal 99.2% | CAKI-1 renal 82.8% | A498 renal 85.3% | CCRF-CEM leukemia 18.9%

O=C(O)c1cn(C2CC2)c2cc(N3CCN(Cc4nc5c(cnn5-c5ccc([N+](=O)[O-])cc5)c(=O)[nH]4)CC3)c(F)cc2c1=O
inactive: SK-MEL-2 melanoma 120% | EKVX NSCLC 93.4% | SN12C renal 95.2% | UO-31 renal 71.8% | ACHN renal 103% | CAKI-1 renal 94.8% | A498 renal 101% | CCRF-CEM leukemia 99% | MOLT-4 leukemia 99.4%

O=[N+]([O-])c1cccc(-c2nc3sccn3c2-c2ccnc(NCCCNS(=O)(=O)c3ccc(F)cc3)n2)c1
active: SK-MEL-2 melanoma -15.9% | UO-31 renal -26.8% | ACHN renal 5.38% | CAKI-1 renal 9.79% | CCRF-CEM leukemia 1.95% | MOLT-4 leukemia -18.2%
inactive: EKVX NSCLC 18.3% | SN12C renal 10.6% | A498 renal 29.7%

CS(=O)(=O)c1ccc(-c2cnc3ccc(-c4cccc(S(C)(=O)=O)c4)nn23)cc1
active: A498 renal -15.6% | MOLT-4 leukemia 0.943%
inactive: SK-MEL-2 melanoma 48.3% | EKVX NSCLC 67.5% | SN12C renal 46.8% | UO-31 renal 24.2% | ACHN renal 22.4% | CAKI-1 renal 23.2% | CCRF-CEM leukemia 18.4%

COc1ncc(-c2ccc3ncnc(Nc4cccc(Cl)c4)c3c2)cc1NS(C)(=O)=O
active: UO-31 renal 8.8% | TK-10 renal -11.1% | A498 renal 0.974% | MOLT-4 leukemia -6.32%
inactive: SK-MEL-2 melanoma 32% | EKVX NSCLC 12.1% | SN12C renal 29.1% | CAKI-1 renal 14.9% | CCRF-CEM leukemia 32.5%

O=C1C=CC(=O)N1c1ccc(Cc2ccc(N3C(=O)C=CC3=O)cc2)cc1
inactive: SK-MEL-2 melanoma 112% | EKVX NSCLC 109% | SN12C renal 96.1% | UO-31 renal 81.9% | ACHN renal 94.1% | CAKI-1 renal 65.7% | A498 renal 91.2% | CCRF-CEM leukemia 89.5% | MOLT-4 leukemia 21.8%

O=S(=O)(NCCCNc1cc(-c2cn(-c3ccccc3)nc2-c2ccccc2)ccn1)c1ccc(C(F)(F)F)cc1
inactive: SK-MEL-2 melanoma 79% | EKVX NSCLC 46.4% | SN12C renal 63% | UO-31 renal 40.4% | TK-10 renal 72.3% | CAKI-1 renal 52.4% | A498 renal 70.6% | CCRF-CEM leukemia 50.2% | MOLT-4 leukemia 29.4%

COc1ccc(CN2C(=O)/C(=C\c3cc(OC)c(OC)c(OC)c3)c3cc(OC)ccc32)cc1
inactive: EKVX NSCLC 13.5% | SN12C renal 18% | TK-10 renal 11.2% | A498 renal 38.6%
active: SK-MEL-2 melanoma -13.4% | UO-31 renal 6.01% | ACHN renal -60.5% | CAKI-1 renal -2.31% | MOLT-4 leukemia -24.7%

C=C1CCC2C3(C)COC(c4ccccc4Br)OC3CCC2(C)C1C/C=C1/C(=O)OCC1OC(C)=O (stereo not given)
active: SK-MEL-2 melanoma -37.4% | EKVX NSCLC -3.86% | SN12C renal -43.7% | TK-10 renal -48.5% | ACHN renal -80.2% | CAKI-1 renal -32.4% | MOLT-4 leukemia -45.5%
inactive: UO-31 renal 26% | A498 renal 42.8%

COc1cc(C(=O)/C=C/c2c(C)n([O-])c3ccc(C)cc3[n+]2=O)cc(OC)c1OC
inactive: SK-MEL-2 melanoma 84.3% | EKVX NSCLC 50.8% | SN12C renal 60% | TK-10 renal 26.6% | A498 renal 95.3%
active: UO-31 renal -27.3% | ACHN renal -40.9% | CAKI-1 renal 6.71% | MOLT-4 leukemia -30.2%

CCCCCCCCCC(=O)Oc1ccc(/C(=C(/C)c2ccccc2)c2ccc(OCCN3CCCC3)cc2)cc1
active: SK-MEL-2 melanoma -31.5% | UO-31 renal 7.66% | CAKI-1 renal 1.34% | A498 renal 1.68% | MOLT-4 leukemia 2.39%
inactive: EKVX NSCLC 44.1% | SN12C renal 44.8% | ACHN renal 35.2% | CCRF-CEM leukemia 13.1%

CC(C)(C)c1nn(-c2ccccc2)c2c1CC1(CN2Cc2ccc3c(c2)OCO3)C(=O)c2ccccc2C1=O
inactive: SK-MEL-2 melanoma 115% | EKVX NSCLC 119% | SN12C renal 96.5% | UO-31 renal 104% | ACHN renal 89.9% | CAKI-1 renal 98.9% | A498 renal 106% | CCRF-CEM leukemia 85.2% | MOLT-4 leukemia 80.3%

O=S(=O)(NCCCNc1cc(-c2cn(-c3ccccc3)nc2-c2cccc(O)c2)ccn1)c1ccccc1
inactive: SK-MEL-2 melanoma 74.6% | EKVX NSCLC 37.8% | SN12C renal 68.7% | UO-31 renal 37.8% | TK-10 renal 62.5% | CAKI-1 renal 43.3% | A498 renal 50.6% | CCRF-CEM leukemia 38.5% | MOLT-4 leukemia 37.1%

CCOC(=O)c1cnc2cc(Cl)c(F)cc2c1Nc1cccc(NS(C)(=O)=O)c1
inactive: SK-MEL-2 melanoma 113% | EKVX NSCLC 90.8% | SN12C renal 100% | UO-31 renal 73.3% | ACHN renal 93.5% | CAKI-1 renal 86.2% | A498 renal 78.9% | CCRF-CEM leukemia 103% | MOLT-4 leukemia 99.9%

Cc1cc(Cl)ccc1Nc1nc(C(F)(F)F)ccc1C(=O)N/N=C/c1ccc(F)cc1
active: SK-MEL-2 melanoma -5.51% | SN12C renal 8.7% | UO-31 renal 2.45% | ACHN renal 7.12% | CAKI-1 renal 9.97% | A498 renal 8.05% | CCRF-CEM leukemia 4.12% | MOLT-4 leukemia -6.74%
inactive: EKVX NSCLC 16.7%

Cc1ccc2c(c1)C(=O)c1c-2c(OCCCN(C)C)nc2ccccc12
inactive: SK-MEL-2 melanoma 44.7% | EKVX NSCLC 28.4% | SN12C renal 19.4% | CAKI-1 renal 24.2% | A498 renal 33.3% | CCRF-CEM leukemia 19.3%
active: UO-31 renal 3.12% | ACHN renal -6.51% | MOLT-4 leukemia -10.5%

CC/C=C\C[C@H](F)C/C=C1/C(=O)C=C[C@@H]1C/C=C\CCCC(=O)O
inactive: SK-MEL-2 melanoma 65.2% | EKVX NSCLC 75.1% | SN12C renal 44.3% | UO-31 renal 57.5% | ACHN renal 39.5% | CAKI-1 renal 42.5% | A498 renal 106%
active: CCRF-CEM leukemia -7.62% | MOLT-4 leukemia -4.45%

CCC(c1ccc(O)cc1)C(CC)c1ccc(O)c(F)c1 (stereo not given)
inactive: SK-MEL-2 melanoma 75.1% | EKVX NSCLC 84.2% | SN12C renal 88.2% | UO-31 renal 55.4% | TK-10 renal 96.6% | ACHN renal 90.5% | CAKI-1 renal 89.2% | A498 renal 107% | MOLT-4 leukemia 54.9%

C(=N\Nc1ccccn1)/c1ccccn1
active: UO-31 renal -10.7% | CCRF-CEM leukemia 0.917%
inactive: SK-MEL-2 melanoma 48.9% | EKVX NSCLC 25.8% | SN12C renal 36.5% | ACHN renal 14.1% | CAKI-1 renal 10.5% | A498 renal 22.4% | MOLT-4 leukemia 18.8%

COc1cc2nc3cc([N+](=O)[O-])ccc3c(NCCCNCC(C)(C)O)c2cc1OC
active: SK-MEL-2 melanoma -47.5% | EKVX NSCLC -19.6% | SN12C renal -34.8% | UO-31 renal 1.88% | ACHN renal 1.58% | A498 renal -82.2% | CCRF-CEM leukemia 1.71%
inactive: CAKI-1 renal 18.4% | MOLT-4 leukemia 10.5%

COC(=O)[C@@H]1CC[C@]2(C)[C@H](CC[C@@H]3O[C@@]32C)[C@@]1(C)CC(=O)c1ccoc1
inactive: SK-MEL-2 melanoma 78.2% | EKVX NSCLC 105% | SN12C renal 92.7% | UO-31 renal 97% | ACHN renal 105% | CAKI-1 renal 106% | A498 renal 88.6% | CCRF-CEM leukemia 102% | MOLT-4 leukemia 94.8%

CCN(CC)CC#CCOC(=O)[C@]1(C)CCC[C@@]2(C)[C@H]1CC(C=O)=C1C=C(C(C)C)CC[C@@H]12
inactive: SK-MEL-2 melanoma 88% | EKVX NSCLC 77.8% | SN12C renal 77.6% | UO-31 renal 52.6% | ACHN renal 86.9% | CAKI-1 renal 101% | A498 renal 69.7% | CCRF-CEM leukemia 50.4% | MOLT-4 leukemia 50.1%

CN1CCN(Cc2ccc(NC(=O)c3[nH]ncc3Nc3ccnc4ccsc34)cc2)CC1
inactive: SK-MEL-2 melanoma 64.9% | EKVX NSCLC 41.1% | SN12C renal 21.3% | UO-31 renal 44.5% | ACHN renal 13.5% | CAKI-1 renal 59.3% | A498 renal 17% | CCRF-CEM leukemia 11%
active: MOLT-4 leukemia 2.39%

O=C(/C=C\c1ccc2ccccc2n1)c1cc(Cl)ccc1O
inactive: EKVX NSCLC 85.9% | SN12C renal 110% | UO-31 renal 65.2% | TK-10 renal 95.1% | ACHN renal 89.5% | CAKI-1 renal 44.9% | A498 renal 113% | MOLT-4 leukemia 54.2%
active: SK-MEL-2 melanoma -9.71%

c1ccc(-c2nc(N3CCOCC3)c3c4c(sc3n2)CCCCC4)nc1
inactive: SK-MEL-2 melanoma 61.7% | EKVX NSCLC 50.1% | SN12C renal 69% | UO-31 renal 35.7% | ACHN renal 65.1% | CAKI-1 renal 46.2% | CCRF-CEM leukemia 79.9% | MOLT-4 leukemia 58.9%
active: A498 renal 9.92%

C=CC[N+]1(CC)CCN=C1CCCCCCCCCCCCCCCCC (stereo not given)
active: SK-MEL-2 melanoma -74% | EKVX NSCLC -75.7% | UO-31 renal -65.5% | TK-10 renal -94.2% | ACHN renal -86.6% | A498 renal -15.6% | CCRF-CEM leukemia -59.4% | MOLT-4 leukemia -60%

Cc1cc(Nc2nc(N3CCN(C)CC3)nc3ccccc23)n[nH]1
inactive: SK-MEL-2 melanoma 43.5% | SN12C renal 68.1% | UO-31 renal 54.9% | TK-10 renal 54.8% | ACHN renal 41.3% | CAKI-1 renal 13.4% | A498 renal 16.9% | CCRF-CEM leukemia 65.3% | MOLT-4 leukemia 69.9%

CC/C(=C(\c1ccccc1)c1ccc(OCCNC)cc1)c1ccccc1
active: SK-MEL-2 melanoma -90.5% | EKVX NSCLC -69.2% | SN12C renal -90.5% | TK-10 renal -80.7% | ACHN renal -95% | CAKI-1 renal -68.2% | A498 renal -62.2% | CCRF-CEM leukemia 0.764%
inactive: MOLT-4 leukemia 27.1%

CCCCN(CCCC)CCC(C)(O)c1cc2ccccc2c2ccccc12 (stereo not given)
inactive: SK-MEL-2 melanoma 122% | EKVX NSCLC 103% | UO-31 renal 50.9% | TK-10 renal 104% | ACHN renal 96.9% | CAKI-1 renal 87.9% | A498 renal 83.1% | CCRF-CEM leukemia 42.4% | MOLT-4 leukemia 37.5%

From PubChem BioAssay (NCI)
